Test results published in the supplement of paper PMC7411054.
Where a name gives a salt, the structure may show the parent alone.

How the values were obtained:
Details in all cases: treatment time: 24 h
A549-ACTB-RAB5A [1] = assay: lowest phenotypically active concentration; higher = less potent
Method in brief: (§1)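 Cells from fifteen gene-edited reporter lines (A549, HepG2 and WPMY1) were treated for 24 h at 0.3, 1, 3 or 9 µM and imaged live, four wells per condition. Features were normalised per well to solvent control wells. A condition deviated if ≥3 of 4 wells passed the 95th percentile of control Euclidean distances and was reproducible if its median replicate Pearson correlation beat the 95th percentile of non-replicates; phenotypic activity needed both.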

A549-CANX-COX4 [2] = assay: as above
Method in brief: as §1

A549-GM130-SQSTM1 [3] = assay: as above
Method in brief: as §1

A549-TP53BP1-CLTA [4] = assay: as above
Method in brief: as §1

A549-TUBA1B-RELA [5] = assay: as above
Method in brief: as §1

A549-ACTB-RAB5A [6] = assay: phenotypically active (imaging signature differs from DMSO and reproducible) at any of 0.3-9 uM (binary (1 = active, 0 = inactive)); higher = active
Method in brief: as §1

A549-CANX-COX4 [7] = assay: as above
Method in brief: as §1

A549-GM130-SQSTM1 [8] = assay: as above
Method in brief: as §1

A549-TP53BP1-CLTA [9] = assay: as above
Method in brief: as §1

A549-TUBA1B-RELA [10] = assay: as above
Method in brief: as §1

HepG2-ACTB-RAB5A = assay: as above
Method in brief: as §1

HepG2-CANX-COX4 = assay: as above
Method in brief: as §1

HepG2-GM130-SQSTM1 = assay: as above
Method in brief: as §1

HepG2-TP53BP1-CLTA = assay: as above
Method in brief: as §1

HepG2-TUBA1B-RELA = assay: as above
Method in brief: as §1

WPMY1-ACTB-RAB5A = assay: as above
Method in brief: as §1

WPMY1-CANX-COX4 = assay: as above
Method in brief: as §1

WPMY1-GM130-SQSTM1 = assay: as above
Method in brief: as §1

WPMY1-TP53BP1-CLTA = assay: as above
Method in brief: as §1

WPMY1-TUBA1B-RELA = assay: as above
Method in brief: as §1

| Compound | lowest phenotypically active concentration (A549-ACTB-RAB5A [1]) [µM] | lowest phenotypically active concentration (A549-CANX-COX4 [2]) [µM] | lowest phenotypically active concentration (A549-GM130-SQSTM1 [3]) [µM] | lowest phenotypically active concentration (A549-TP53BP1-CLTA [4]) [µM] | lowest phenotypically active concentration (A549-TUBA1B-RELA [5]) [µM] | phenotypically active (A549-ACTB-RAB5A [6]) | phenotypically active (A549-CANX-COX4 [7]) | phenotypically active (A549-GM130-SQSTM1 [8]) | phenotypically active (A549-TP53BP1-CLTA [9]) | phenotypically active (A549-TUBA1B-RELA [10]) | phenotypically active (HepG2-ACTB-RAB5A) | phenotypically active (HepG2-CANX-COX4) | phenotypically active (HepG2-GM130-SQSTM1) | phenotypically active (HepG2-TP53BP1-CLTA) | phenotypically active (HepG2-TUBA1B-RELA) | phenotypically active (WPMY1-ACTB-RAB5A) | phenotypically active (WPMY1-CANX-COX4) | phenotypically active (WPMY1-GM130-SQSTM1) | phenotypically active (WPMY1-TP53BP1-CLTA) | phenotypically active (WPMY1-TUBA1B-RELA) |
| --- | --- | --- | --- | --- | --- | --- | --- | --- | --- | --- | --- | --- | --- | --- | --- | --- | --- | --- | --- | --- |
| COc1cc(C)c(Sc2cnc(NC(=O)c3ccc(CNC(C)C(C)(C)C)cc3)s2)cc1C(=O)N1CCN(C(C)=O)CC1 (stereo not given) | 1 | 9 | 3 | 9 | 1 | 1 (active) | 1 (active) | 1 (active) | 1 (active) | 1 (active) | 1 (active) | 1 (active) | 1 (active) | 1 (active) | 1 (active) | 1 (active) | 1 (active) | 1 (active) | 1 (active) | 1 (active) |
| COc1cc2c(Nc3ccc(Br)cc3F)ncnc2cc1OCC1CCN(C)CC1 [vandetanib] | 1 | 3 | 1 | 3 | 1 | 1 (active) | 1 (active) | 1 (active) | 1 (active) | 1 (active) | 1 (active) | 1 (active) | 1 (active) | 1 (active) | 1 (active) | 1 (active) | 1 (active) | 1 (active) | 1 (active) | 1 (active) |
| NCC(=O)Nc1ccc(-n2nc(C(F)(F)F)cc2-c2ccc3c(ccc4ccccc43)c2)cc1 | 1 | 1 | 1 | 1 | 1 | 1 (active) | 1 (active) | 1 (active) | 1 (active) | 1 (active) | 1 (active) | 1 (active) | 1 (active) | 1 (active) | 1 (active) | 1 (active) | 1 (active) | 1 (active) | 1 (active) | 1 (active) |
| CN(C)CCCNc1c2c(=O)n(C)c(=O)nc-2n(C)c2ccccc12 | 9 | 9 | 9 | 9 | 9 | 1 (active) | 1 (active) | 1 (active) | 1 (active) | 1 (active) | 1 (active) | 1 (active) | 1 (active) | 1 (active) | 1 (active) | 1 (active) | 1 (active) | 1 (active) | 1 (active) | 1 (active) |
| COC(=O)Nc1nc2ccc(C(=O)c3cccs3)cc2[nH]1 [Nocodazole] | ≤ 0.3 | ≤ 0.3 | ≤ 0.3 | ≤ 0.3 | ≤ 0.3 | 1 (active) | 1 (active) | 1 (active) | 1 (active) | 1 (active) | 1 (active) | 1 (active) | 1 (active) | 1 (active) | 1 (active) | 1 (active) | 1 (active) | 1 (active) | 1 (active) | 1 (active) |
| O=C1NC(=O)[C@@H](c2cn3c4c(cccc24)CCC3)[C@@H]1c1c[nH]c2ccccc12 [tivantinib] | 1 | 1 | 1 | 1 | 3 | 1 (active) | 1 (active) | 1 (active) | 1 (active) | 1 (active) | 1 (active) | 1 (active) | 1 (active) | 1 (active) | 1 (active) | 1 (active) | 1 (active) | 1 (active) | 1 (active) | 1 (active) |
| CC(C)(C)c1cnc(CSc2cnc(NC(=O)C3CCNCC3)s2)o1 | ≤ 0.3 | ≤ 0.3 | ≤ 0.3 | ≤ 0.3 | ≤ 0.3 | 1 (active) | 1 (active) | 1 (active) | 1 (active) | 1 (active) | 1 (active) | 1 (active) | 1 (active) | 1 (active) | 1 (active) | 1 (active) | 1 (active) | 1 (active) | 1 (active) | 1 (active) |
| Cc1nc(Nc2ncc(C(=O)Nc3c(C)cccc3Cl)s2)cc(N2CCN(CCO)CC2)n1 [dasatinib] | ≤ 0.3 | ≤ 0.3 | ≤ 0.3 | ≤ 0.3 | 1 | 1 (active) | 1 (active) | 1 (active) | 1 (active) | 1 (active) | 1 (active) | 1 (active) | 1 (active) | 1 (active) | 1 (active) | 1 (active) | 1 (active) | 1 (active) | 1 (active) | 1 (active) |
| Oc1cccc(Nc2ccnc3cc(-c4cccc(CN5CCOCC5)c4)sc23)c1 [LCB 03-0110 dihydrochloride] | 1 | 3 | 1 | 3 | 1 | 1 (active) | 1 (active) | 1 (active) | 1 (active) | 1 (active) | 1 (active) | 1 (active) | 1 (active) | 1 (active) | 1 (active) | 1 (active) | 1 (active) | 1 (active) | 1 (active) | 1 (active) |
| Cc1c(CN2CCN(C(=O)[C@H](C)O)CC2)sc2c(N3CCOCC3)nc(-c3cnc(N)nc3)nc12 | ≤ 0.3 | ≤ 0.3 | ≤ 0.3 | ≤ 0.3 | ≤ 0.3 | 1 (active) | 1 (active) | 1 (active) | 1 (active) | 1 (active) | 1 (active) | 1 (active) | 1 (active) | 1 (active) | 1 (active) | 1 (active) | 1 (active) | 1 (active) | 1 (active) | 1 (active) |
| COc1cc2c(NC3CCN(C(C)C)CC3)nc(N3CCC(F)(F)CC3)nc2cc1OCCCN1CCCC1 | ≤ 0.3 | 9 | ≤ 0.3 | 3 | ≤ 0.3 | 1 (active) | 1 (active) | 1 (active) | 1 (active) | 1 (active) | 1 (active) | 1 (active) | 1 (active) | 1 (active) | 1 (active) | 1 (active) | 1 (active) | 1 (active) | 1 (active) | 1 (active) |
| COc1cc(N2CCC(N3CCN(C)CC3)CC2)ccc1Nc1ncnc(Nc2ccccc2S(=O)(=O)C(C)C)n1 | 3 | 9 | 3 | 9 | 9 | 1 (active) | 1 (active) | 1 (active) | 1 (active) | 1 (active) | 1 (active) | 1 (active) | 1 (active) | 1 (active) | 1 (active) | 1 (active) | 1 (active) | 1 (active) | 1 (active) | 1 (active) |
| CC(=O)O[C@H]1C(=O)[C@@]2(C)[C@H]([C@H](OC(=O)c3ccccc3)[C@]3(O)C[C@H](OC(=O)[C@H](O)[C@@H](NC(=O)c4ccccc4)c4ccccc4)C(C)=C1C3(C)C)[C@]1(OC(C)=O)CO[C@@H]1C[C@@H]2O [paclitaxel] | ≤ 0.3 | ≤ 0.3 | ≤ 0.3 | ≤ 0.3 | ≤ 0.3 | 1 (active) | 1 (active) | 1 (active) | 1 (active) | 1 (active) | 1 (active) | 1 (active) | 1 (active) | 1 (active) | 1 (active) | 1 (active) | 1 (active) | 1 (active) | 1 (active) | 1 (active) |
| CCC1(O)CC2CN(CCc3c([nH]c4ccccc34)C(C(=O)OC)(c3cc4c(cc3OC)N(C)C3C(O)(C(=O)OC)C(OC(C)=O)C5(CC)C=CCN6CCC43C65)C2)C1 (stereo not given) [Vinblastine sulfate] | ≤ 0.3 | ≤ 0.3 | ≤ 0.3 | ≤ 0.3 | ≤ 0.3 | 1 (active) | 1 (active) | 1 (active) | 1 (active) | 1 (active) | 1 (active) | 1 (active) | 1 (active) | 1 (active) | 1 (active) | 1 (active) | 1 (active) | 1 (active) | 1 (active) | 1 (active) |
| CC[C@]1(O)C[C@@H]2CN(CCc3c([nH]c4ccccc34)[C@@](C(=O)OC)(c3cc4c(cc3OC)N(C=O)[C@H]3[C@@](O)(C(=O)OC)[C@H](OC(C)=O)[C@]5(CC)C=CCN6CC[C@]43[C@@H]65)C2)C1 [vincristine] | ≤ 0.3 | ≤ 0.3 | ≤ 0.3 | ≤ 0.3 | ≤ 0.3 | 1 (active) | 1 (active) | 1 (active) | 1 (active) | 1 (active) | 1 (active) | 1 (active) | 1 (active) | 1 (active) | 1 (active) | 1 (active) | 1 (active) | 1 (active) | 1 (active) | 1 (active) |
| CCN(CC)c1ccc(/C=N/NC(=O)c2ccncc2)c(O)c1 | ≤ 0.3 | 1 | 1 | 1 | 1 | 1 (active) | 1 (active) | 1 (active) | 1 (active) | 1 (active) | 1 (active) | 1 (active) | 1 (active) | 1 (active) | 1 (active) | 1 (active) | 1 (active) | 1 (active) | 1 (active) | 1 (active) |
| Nc1ncn([C@@H]2O[C@H](CO)[C@@H](O)[C@H]2O)c(=O)n1 [5-Azacytidine] | 1 | 3 | 1 | 1 | 9 | 1 (active) | 1 (active) | 1 (active) | 1 (active) | 1 (active) | 1 (active) | 1 (active) | 1 (active) | 1 (active) | 1 (active) | 1 (active) | 1 (active) | 1 (active) | 1 (active) | 1 (active) |
| CN[C@H]1CC[C@@H](c2ccc(Cl)c(Cl)c2)c2ccccc21 [sertraline] | 1 | 9 | 3 | 9 | 1 | 1 (active) | 1 (active) | 1 (active) | 1 (active) | 1 (active) | 1 (active) | 1 (active) | 1 (active) | 1 (active) | 1 (active) | 1 (active) | 1 (active) | 1 (active) | 1 (active) | 1 (active) |
| O=C(Cc1ccc(-c2ccc(OCCN3CCOCC3)cc2)cn1)NCc1ccccc1 | ≤ 0.3 | ≤ 0.3 | ≤ 0.3 | ≤ 0.3 | ≤ 0.3 | 1 (active) | 1 (active) | 1 (active) | 1 (active) | 1 (active) | 1 (active) | 1 (active) | 1 (active) | 1 (active) | 1 (active) | 1 (active) | 1 (active) | 1 (active) | 1 (active) | 1 (active) |
| Cc1cc(/N=N/c2ccc(S(=O)(=O)Nc3ccccn3)cc2)c(N)cc1O | 9 | 9 | 9 | 9 | 9 | 1 (active) | 1 (active) | 1 (active) | 1 (active) | 1 (active) | 1 (active) | 1 (active) | 1 (active) | 1 (active) | 1 (active) | 1 (active) | 1 (active) | 1 (active) | 1 (active) | 1 (active) |
| NC1(C(=O)N[C@@H](CCO)c2ccc(Cl)cc2)CCN(c2ncnc3[nH]ccc23)CC1 | ≤ 0.3 | 1 | 1 | 1 | 3 | 1 (active) | 1 (active) | 1 (active) | 1 (active) | 1 (active) | 1 (active) | 1 (active) | 1 (active) | 1 (active) | 1 (active) | 1 (active) | 1 (active) | 1 (active) | 1 (active) | 1 (active) |
